In PubChem BioAssay AID624330 (Southern Research Specialized Biocontainment Screening …, 2012) one finds inhibition data, which are given here for 96 molecules.

The campaign covered roughly 340,000 compounds. About 2,100 (0.62%) were called active. Only a sample is shown. Results with a measured potency or affinity are listed apart. A number with no mark means an inactive call.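 The calls were made as follows: active = first-screen hits whose inhibition reached a set limit at any dose in the follow-up dose series; inconclusive = inhibition above the set first-screen limit but never retested; inactive = the rest.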

Usually inhibition stands for the change of the read-out against control, counted positive when it falls.

Sequence of Rac GTPase-activating protein 1 (Homo sapiens) (Q9H0H5 whole entry, looked up): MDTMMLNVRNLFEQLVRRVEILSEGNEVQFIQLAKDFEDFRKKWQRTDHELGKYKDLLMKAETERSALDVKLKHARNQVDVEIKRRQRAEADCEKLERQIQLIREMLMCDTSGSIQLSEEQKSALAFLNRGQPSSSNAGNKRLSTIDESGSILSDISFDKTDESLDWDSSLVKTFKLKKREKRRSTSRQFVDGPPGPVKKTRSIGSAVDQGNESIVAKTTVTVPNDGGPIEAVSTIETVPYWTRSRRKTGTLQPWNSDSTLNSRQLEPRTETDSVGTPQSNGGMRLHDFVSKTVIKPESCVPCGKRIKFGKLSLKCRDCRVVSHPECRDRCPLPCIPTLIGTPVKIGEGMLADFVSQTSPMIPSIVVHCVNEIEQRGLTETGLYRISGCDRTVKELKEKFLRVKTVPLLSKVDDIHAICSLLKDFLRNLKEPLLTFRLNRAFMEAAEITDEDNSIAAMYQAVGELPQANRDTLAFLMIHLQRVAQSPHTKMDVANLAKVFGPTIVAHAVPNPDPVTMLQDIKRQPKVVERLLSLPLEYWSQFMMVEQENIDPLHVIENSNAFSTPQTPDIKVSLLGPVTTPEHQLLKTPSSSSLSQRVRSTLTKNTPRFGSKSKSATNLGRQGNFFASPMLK

This assay has as its target Rac GTPase-activating protein 1 (Homo sapiens) (UniProt Q9H0H5). Description: blockers of MgcRacGAP-driven Rac1 GTP hydrolysis – biochemical, ADP Hunter fluorescence, primary and confirmatory, confirmation (AID 624330).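 Also: fluorescence reports GDP produced by GAP-driven GTP hydrolysis.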 The following applies: MgcRacGAP-stimulated Rac1 GTP hydrolysis, at 30 µM, hits give high values, GST-tagged Rac1 F28L mutant substrate.
Turning to `COc1ccc(C(=O)N/C(=C\c2cc(OC)c(OC)cc2[N+](=O)[O-])C(=O)NCC(=O)O)cc1`, the inhibition was 5.33%.
On to `COc1ccc(-c2nc3c(C(=O)NCCN(C)C)cccc3c3ccccc23)cc1`, for which the inhibition was 28.1%.
For `CN(C)CCNC(=O)c1cccc2nc3cccc(F)c3nc12` the value was 14%; for `CCN(CC)S(=O)(=O)c1cccc(C(=O)N/N=C/c2cccc(O)c2O)c1`, 15%.
Turning to `CCN(CC)S(=O)(=O)c1cccc(C(=O)N/N=C/c2cc(OC)c(O)c(OC)c2)c1`, the inhibition was 13.8%.
For `O=C(N/N=C/c1ccc(F)c(F)c1)c1cccc(S(=O)(=O)N2CCCCC2)c1` the value was 0.51%.
In the case of `CCOc1cc(/C=N/NC(=O)c2cccc(S(=O)(=O)N3CCCC3)c2)ccc1OCC(=O)N(C)C` it was 5.83%; in that of `CCOc1ccccc1/C=N/NC(=O)c1cccc(S(=O)(=O)N2CCOCC2)c1`, 5.13%; in that of `O=C(O)c1ccc(S(=O)(=O)N2CCCCCCC2)cc1`, 13.8%.
Turning to `O=C(NN=Cc1ccc(F)cc1)c1cccc(S(=O)(=O)N2CCCC2)c1`, the inhibition is 6.35%.
For `O=C(/C=C/c1ccc(N2CCCCC2)c([N+](=O)[O-])c1)c1ccc(S(=O)(=O)N2CCCC2)cc1`, the inhibition is 6.38%.
In the case of `COc1cc2c(cc1OC)C(c1ccccc1)N(C(=O)C(C)(C)C)CC2` (stereo unspecified) it was 5.24%; in that of `COc1cc(/C=N/NC(=O)c2cccc(S(=O)(=O)N3CCCCC3)c2)cc(Br)c1O`, 18.1%; in that of `COc1cc(/C=N/NC(=O)c2cccc(S(=O)(=O)N3CCCC3)c2)cc(OC)c1O`, 15.2%.
In the case of `O=C(COC(=O)C1CC1)NCCc1ccccc1`, the inhibition was -3.28%.
Regarding `COCCCN1C(=O)C(CC(=O)NCc2ccco2)CC(C(=O)N(C)C)=C1C` (stereo unspecified), the inhibition is 14.3%.
For the molecule `CCOc1ccc(NS(=O)(=O)c2ccc(N)cc2)cc1`, the inhibition is 1.38%.
Consider `CCOc1ccc(NC(N)=O)cc1`, for which the inhibition was 2.99%.
In the case of `CCc1ccc(N2CN(Cc3cccnc3)CNC2=S)cc1` it was 4.47%.
In the case of `COc1ccc(C2C(C(=O)Nc3cccc(C)n3)c3ccccc3C(=O)N2C)cc1` (stereo unspecified), the inhibition is 5.99%.
As to `O=C(c1cccc(F)c1)N1CCN(Cc2ccco2)CC1`, the inhibition is 24.7%.
For `O=C(c1cccnc1)N1CCN(Cc2cccc(F)c2)CC1` the value was 23.3%.
For `O=C(c1cccnc1)N1CCN(Cc2ccc3ccccc3c2)CC1` the value was 22.8%; for `COc1ccc(Br)cc1CN1CCN(C(=O)c2cccc(F)c2)CC1`, 26.9%; for `O=C(CCn1nc(-c2ccc(Cl)cc2)ccc1=O)N1CCN(c2ccccc2)CC1`, 11.2%.
For `Cc1sc(NC(=O)CCC(=O)O)c(C#N)c1C` the value was 4.82%; for `CCCCNc1c(-c2ccc(-c3ccc(OC)cc3)c(OC)c2)nc2ccccn12`, 0.86%.
For the molecule `CCc1nc2ccccc2c(C(=O)O)c1C`, the inhibition was 1.89%.
For the molecule `CCOc1ccc(CC2S/C(=N/N=C/c3ccco3)NC2=O)cc1` (stereo unspecified), the inhibition was -0.79%.
`CN(C(=O)c1ccc(NC(=O)Cc2ccc(NC(=O)C3CCN(C(=O)C4CCCC4)CC3)cc2)cc1)C1CC1`: the inhibition is 4.41%.
Turning to `CCC(C)NC(=O)CNC(=S)N(CCCN1CCOCC1)Cc1cccs1` (stereo unspecified), the inhibition is -3.85%.
For `Cc1ccc2c(c1)N(C(=O)CCC(=O)N1CCC(C(N)=O)CC1)CCO2` the value was -0.21%; for `O=C(CN1C(=O)NC2(CCCCC2)C1=O)Nc1ccc(N2CCCCC2)cc1`, -8.69%.
In the case of `Cc1cc(N2CCCC2)ccc1NC(=O)CN1C(=O)NC(C)(c2ccccc2)C1=O` (stereo unspecified) it was 22.9%; in that of `CCC1(c2ccccc2)NC(=O)N(CC(=O)Nc2ccccc2N2CCCC2)C1=O` (stereo unspecified), 2.64%.
For `Cc1cc(Cl)ccc1NC(=O)CN1C(=O)NC2(CCCC2)C1=O` the value was 7.39%.
Regarding `Cc1ccc(C)c(NS(=O)(=O)c2cc3c4c(c2)CC(=O)N4CCC3)c1`, the inhibition was 12.2%.
In the case of `Cc1ccc(C2C(=O)c3ccccc3C2=O)cc1` it was 5.72%; in that of `COc1cc(C2N(C)C(=O)c3ccccc3N2C)ccc1O` (stereo unspecified), 9.29%.
For `COc1ccc(C2C(=O)c3ccccc3C2=O)cc1OC` the value was 8.73%.
`O=C1c2ccccc2C(=O)C1c1ccc(Br)cc1`: the inhibition was 9.65%.
Consider `COc1cc(C2OCC3C(c4cc(OC)c(OC)c(OC)c4)OCC23)cc(OC)c1OC` (stereo unspecified), for which the inhibition is 3.17%.
For `COc1cc([C@@H]2OC[C@@H]3[C@H]2CO[C@@H]3c2ccc3c(c2)OCO3)ccc1O` the value was 15.6%; for `O=C(NNc1nc2c(F)cccc2s1)c1ccccc1`, 3.05%; for `CC(=O)NC(CC(=O)NCCc1ccccc1)c1ccccc1` (stereo unspecified), 5.84%.
`COc1cc(/C=C/C(=O)O)cc(S(=O)(=O)N(CC(C)C)CC(C)C)c1OC`: the inhibition is 3.78%.
For `Cc1cc(OC(C)C(=O)NCCCN2CCOCC2)c2c(C)cc(=O)oc2c1` (stereo unspecified) the value was 5.41%; for `CCN1C[C@@H]2[C@@H]3C(=O)N(C)C(=O)[C@@H]3[C@](Cc3ccccc3)(C(=O)OC)N2C1=NCc1ccccc1`, 8.57%.
For `COc1cccc(NC(=O)COc2ncnc3sc(C)c(C)c23)c1` the value was 5.65%; for `CCOc1ccccc1/C=C(/NC(=O)c1ccccc1)C(=O)N(CC)CC`, 5.35%.
Consider `CC[C@]12C(=O)N(C)C[C@H]([C@@H]3C(=O)N(C)C(=O)[C@@H]31)N2C(=O)c1ccc(F)cc1`, for which the inhibition is 7.98%.
In the case of `CNS(=O)(=O)c1cccc(C(=O)OCC(=O)C23CC4CC(CC(C4)C2)C3)c1` it was 2.1%; in that of `COCc1cc(C)nc(OCC(=O)N/N=C/c2ccc(C)cc2)c1C#N`, 6.19%; in that of `COCc1cc(C)nc(OCC(=O)N/N=C/c2ccccc2)c1C#N`, 5.88%.
On to `COc1ccc(/C=N/NC(=O)COc2cccc3cccnc23)cc1OC`, for which the inhibition was 12%.
For `O=C(COc1ccccc1[N+](=O)[O-])N/N=C/c1ccncc1` the value was 3.99%; for `O=C(COc1cccc2cccnc12)N/N=C/c1ccccc1O`, 9.73%; for `O=C(COc1ccccc1[N+](=O)[O-])N/N=C/c1ccc(O)c([N+](=O)[O-])c1`, 5%.
Regarding `CC(C(=O)NCC1CCCCC1)N(C)Cc1ccc(Cl)cc1` (stereo unspecified), the inhibition is 9.97%.
In the case of `NC(=O)c1ccc(NC(=O)CCc2nc3ccccc3s2)cc1` it was 9.08%; in that of `Fc1ccccc1CN1CCN(c2ncccn2)CC1`, 18.2%.
For `COc1ccccc1C(=O)N1CCN(CCc2ccccc2)CC1` the value was 5.14%.
For `COc1cccc(OC)c1C(=O)N1CCN(Cc2ccncc2)CC1` the value was 17.3%; for `COc1ccccc1C(=O)N1CCN=C1SCc1cccnc1`, 9.35%; for `COc1ccc(CN2CCN(C(=O)c3cccnc3)CC2)cc1Br`, 26.4%.
`CCOc1ccccc1/C=C/c1nc2ccccc2[nH]c1=O`: the inhibition was -3.6%.
For `CSCCC(=O)N(C)CC1CCN(CCc2cccc(C(F)(F)F)c2)CC1` the value was -11.6%; for `COc1cc(OC)nc(NC(=O)NS(=O)(=O)c2ccc(OC(F)(F)F)cc2)n1`, 7.78%; for `COc1ccc2nc(SCC(=O)NC3CCCCC3C)[nH]c2c1` (stereo unspecified), 6.19%.
In the case of `COc1ccc(C(O)(C(C)C)C(CN2CCOCC2)c2ccc(Cl)cc2)cc1` (stereo unspecified), the inhibition was 3.23%.
In the case of `COc1ccc(/C=N/Nc2cc(C)nc(NS(=O)(=O)c3ccc(C)cc3)n2)cc1` it was 8.72%; in that of `COc1cc(/C=N/Nc2nc(C)cc(C)n2)cc(OC)c1OC`, 18.6%; in that of `COc1cc(/C=N/Nc2nc(C)cc(C)n2)ccc1OC(=O)c1ccco1`, 12.7%.
In the case of `Oc1ccccc1/C=N/NC1=NCCCCC1`, the inhibition was -4.7%.
In the case of `COc1cc(/C=N/Nc2cc(C)nc(NS(=O)(=O)c3ccc(C)cc3)n2)ccc1O` it was 23.4%; in that of `COc1ccc(-c2cnnc(N/N=C/c3ccc(O)cc3)n2)cc1`, 15.5%; in that of `COc1ccc(-c2cnnc(N/N=C/c3ccc(O)c(OC)c3)n2)cc1`, 28.9%.
For `Oc1ccc(/C=N/NC2=NCCCCC2)cc1`, the inhibition was 14.8%.
`CC(=O)NCc1nc2ccccc2n1Cc1ccccc1F`: the inhibition was 2.14%.
For `Cc1cccc(C(=O)OCC(=O)NC2CCCCCCC2)c1` the value was -0.77%; for `Cc1cc(C)c(C#N)c(SCc2nc3ccccc3[nH]2)n1`, 11.2%; for `CCN(C(=O)c1ccccc1)c1ccc([N+](=O)[O-])cc1`, 6.29%.
For `C=CCn1c(N)cc(=O)nc1SCC(=O)Nc1ccc2ccccc2c1` the value was 6.15%; for `NC1=NC(c2ccccc2)CC(=O)N1` (stereo unspecified), 0.78%; for `COc1ccc(OC)c(CN2CCN(CC(=O)Nc3ccccc3C(=O)NC3CC3)CC2)c1`, 3.43%.
On to `Cc1ccc(-n2c(CNc3cccc(Cl)c3)n[nH]c2=S)cc1`, for which the inhibition is -10.3%.
Take `CCN(CC)S(=O)(=O)c1cccc(C(=O)NCC2CCCO2)c1` (stereo unspecified): the inhibition is -3.29%.
In the case of `S=C(c1ccc(-c2ccccc2Cl)o1)N1CCOCC1`, the inhibition is 10.6%.
In the case of `Cc1ccc(/C=N/Nc2nc(C)cc(C)n2)cc1` it was 6.97%; in that of `COc1cc(/C=N\Nc2nc(-c3ccc(C)cc3)c(NC(C)=O)s2)ccc1O`, 17.7%.
As to `Cc1cc(C)nc(N/N=C/c2ccc(Cl)cc2)n1`, the inhibition was 7.83%.
For `COc1cc(/C=N/Nc2nnc3c(n2)[nH]c2ccccc23)ccc1O` the value was 9.92%; for `COc1ccccc1/C=N/NC1=NCCCCC1`, 4.83%.
In the case of `COc1ccc(/C=N/NC2=NCCCCC2)cc1` it was -0.36%; in that of `CCNc1nc(NCC)nc(N/N=C/c2ccccc2)n1`, 5.89%; in that of `CCNc1nc(NCC)nc(N/N=C/c2ccc(Br)cc2)n1`, 4.59%.
